The list is not random: actives were taken first. Their share in the collection is about 13%.
Pf growth 96h: P. falciparum growth inhibition at 96 hour, primary screen for plastid delayed-death inhibitors. P. falciparum luciferase reporter growth, 96 h. actives 6.9% (n = 320,000). AID 504834. Potency, µM (titrated, usually from 28.7 µM), actives largely listed as inhibitors
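96 h incubation, 37 C, 5% CO2, of luciferase-reporter P. falciparum-infected RBCs (2% hematocrit, 0.05% parasitemia final) with test compounds; endpoint luminescence.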
HCMV inh: human cytomegalovirus inhibition; HFF cells, HCMV-luciferase reporter, 72 h; active compounds read low; activity change, negative = inhibition, % at 57.5 µM; actives 4.5% (n = 410,000); AID 1259415; in the data active = activity change below about -60%; inconclusive = no clear call, values can overlap the other calls; inactive = above about -39%
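Screen run at 2 compound doses on HFFs infected with reporter HCMV, MOI 1 PFU/cell. Luciferase activity from cell lysates at 72 h post infection gave inhibition relative to buffer-only and Salinomycin wells.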
HCV inh: blocks hepatitis C virus; Huh7.5.1 HCVcc-Cre infection, luciferase reporter, 44 h; Potency, µM (series often up to 41.8 µM), usual class: inhibitors; actives 3.4% (n = 340,000)
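Seed cells (1,000/well) for 4 h; treat with compound and infect with HCVcc-Cre, moi about 0.5. Incubate 44 h, then detect luciferase activity.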
Pf growth 48h: inhibits P. falciparum growth in the first generation, 48 h. Potency, µM (doses to about 28.7 µM), hits mostly inhibitors. P. falciparum luciferase growth in erythrocytes, 48 h. AID 504832. actives 5.9% (n = 310,000)
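A one-generation exposure of luciferase-tagged malaria parasites in RPMI 1640/Albumax erythrocyte culture, 37 C and 5% CO2. Inhibition is inferred from decreased luminescence after adding detection reagent.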
A number is an active result; i = inactive; ? = inconclusive; nt = no result given. Unless noted, calls come from the whole dose curve; as a rule, active = well fitted inhibition curve with a large enough effect; inconclusive = small, poorly fitted or top-dose-only effect, or another doubt; inactive = no such curve, though single readings can be large or run the other way.

SMILES	Pf growth 96h	HCMV inh	HCV inh	Pf growth 48h
CN(C)c1ccc(C(=O)N[C@H]2CC[C@@]34CCCN3C(=O)CCC[C@H]4[C@H]2Cc2ccccc2)cc1	nt	i	nt	nt
C=CCNC(=O)c1ccc(CN(c2ccc(OCC)cc2)S(=O)(=O)c2ccc(C)cc2)cc1	i	i	11µM	7.4µM
CC[C@@]12C(=O)N(c3cccc(Br)c3)C(=O)N1[C@H](c1cccc(C)c1)[C@@H]1C(=O)N(Cc3ccccc3)C(=O)[C@@H]12	5.2µM	i	i	4.1µM
N=c1c(S(=O)(=O)c2ccccc2)cc2c(=O)n3ccccc3nc2n1C1CCCC1	i	i	?	?
COc1ccc(N/C(N)=N/c2nc(C)cc(C)n2)c(OC)c1	i	-66.6	?	i
COc1cccc(CNC(=O)c2ccc(NC(=O)N3CC(C)Sc4ccccc43)cc2)c1 (stereo not drawn)	nt	i	nt	nt
Cc1c(Cl)cccc1N1CCn2c1nc1c2c(=O)n(CC(=O)O)c(=O)n1C	nt	i	nt	nt
Nc1ccc(-c2nc3ccc(C(=O)O)cc3s2)cc1	i	-85	i	i
Cc1c(C(=O)N2CCN(c3ccccn3)CC2)oc2c(F)cccc12	2.33µM	i	i	10.4µM
O=C(/C=C/c1ccc(S(=O)(=O)N2CCOCC2)cc1)N(CCO)Cc1ccccc1	i	i	i	i
O=C(C[n+]1cc(-c2ccc(F)cc2)n2c1CCC2)c1cccs1	?	i	i	8.28µM
CCOC(=O)CN(Cc1ccccc1)C(C(=O)NC1CCCCC1)c1ccc(C)cc1 (stereo not drawn)	nt	i	nt	nt
CC(=O)OC1(C)CC(C)C(=O)C(C(O)CC2CC(=O)NC(=O)C2)C1 (stereo not drawn)	nt	-105	0.5µM	nt
COC(=O)CN1C(=O)COc2ccc(S(=O)(=O)N3CCOCC3)cc21	9.3µM	i	i	i
COc1nc(NC(=O)c2ccc(F)cc2)nc(OC)c1-c1ccccc1	?	-64.2	?	i
COC(=O)Cc1c([C@H](C)[C@@H](OC)c2ccccc2Br)nnn1Cc1ccccc1	nt	i	nt	nt
Cc1nn(-c2ccccc2)c(C)c1/C=N/n1cnnc1	?	i	i	i
COc1ccc(OC)c(Nc2nc(-c3cccs3)cs2)c1	nt	i	14µM	i
O=C(Cn1c(=O)n(Cc2nc(-c3ccccc3)no2)c(=O)c2ccccc21)Nc1cccc(Cl)c1	nt	i	nt	nt
CCNC(=S)NNC(=O)CCc1nc2cc(Cl)ccc2n(Cc2ccccc2)c1=O	5.9µM	i	?	?
COC(=O)[C@@H]1C[C@]2(OC(=O)c3ccccc3)C=CC(=O)C[C@@H]2N1C(=O)OCc1ccccc1	?	-98	?	i
Cc1ccc(NC(=O)CN2C(=O)COc3ccc(S(=O)(=O)Nc4ccccc4)cc32)c(C)c1	nt	i	nt	nt
Cc1c(-c2nsc(NC(=O)c3ccccc3)n2)nnn1-c1ccc(C(F)(F)F)c(Cl)c1	nt	i	nt	nt
O=C1N(c2ccccc2)CCN1c1ccccc1	10µM	i	i	i
COC(=O)CN1C(c2cccc(Cl)c2)=Nc2ccc(Cl)cc2C1c1ccccc1 (stereo not drawn)	1.7µM	i	i	2.3µM
SMILES	Pf growth 96h	HCMV inh	HCV inh	Pf growth 48h
CCN(CC)CCN1C(=O)c2oc3ccccc3c(=O)c2C1c1ccc(C)cc1 (stereo not drawn)	2.6µM	i	i	3.3µM
CC(C)NC(=O)Cn1cnc2c(cnn2-c2ccc(F)cc2)c1=O	i	i	i	i
Cc1cc(C)cc(NS(=O)(=O)c2cnc(Cl)c(Cl)c2)c1	nt	i	11µM	i
CCc1cc(=O)oc2cc(C)c3c(C)coc3c12	nt	i	11.2µM	i
CCN1CCN(c2cc(C)c3cc(NC(=O)/C=C/c4ccc(C)cc4)ccc3n2)CC1	nt	i	nt	nt
CCN(CC)c1ccc(/C=C/[N+](=O)[O-])cc1	i	-114	i	i
COc1ccccc1OCC(=O)Nc1nc(-c2ccc(S(=O)(=O)N3CCOCC3)cc2)cs1	nt	i	16µM	nt
O=C(Nc1ccccc1F)c1ccc(Cn2cc(Cl)cn2)cc1	i	i	i	i
CCOC(=O)[C@@H]1[C@H]2COc3cc(OC)ccc3[C@@H]2N2C(=O)N(c3ccc(C(F)(F)F)cc3)C(=O)[C@]12C	12µM	i	i	?
Cc1ccc2nc3c(c(C(=O)O)c2c1)CCC3	i	i	i	?
O=C(Nc1ccc2oc(=O)ccc2c1)c1ccc(-c2cccc([N+](=O)[O-])c2)o1	?	i	8.9µM	4.1µM
O=C(Cc1ccc(Cl)cc1)N/N=C/c1c(Cl)cccc1Cl	i	i	i	i
O=C(CSc1ccccc1)NCC(c1ccco1)N1CCCCC1 (stereo not drawn)	?	?	i	?
CCc1ccc2c(c1)NC(=O)C2(C)Cc1ccc(F)cc1 (stereo not drawn)	nt	i	nt	nt
